# Test results taken from the supplement of paper PMC13380429.
# Test system: Vero E6 infected with SARS-CoV-2
# Experiment: inhibition of SARS-CoV-2 cytopathic effect; higher = more antiviral protection, active = above 15
# Settings: 8.33 nM; 48 h
row,SMILES,inhibition of SARS-CoV-2 cytopathic effect
1,Cn1cc(C(F)(F)F)nc1-c1ccc(OCC(O)CNCCOc2ccc(O)c(C(N)=O)c2)cc1 (stereo not given),-0.6% (inactive)
2,CC(C)C[C@H](NC(=O)[C@@H](Cc1c[nH]c2ccccc12)NC(=O)[C@H](Cc1ccc(O)cc1)NC(=O)[C@H](CO)NC(=O)[C@H](Cc1c[nH]c2ccccc12)NC(=O)[C@H](Cc1c[nH]cn1)NC(=O)[C@@H]1CCC(=O)N1)C(=O)N[C@@H](CCCNC(=N)N)C(=O)N1CCC[C@H]1C(=O)NCC(N)=O [triptorelin],2.79% (inactive)
3,CC(=O)Nc1ccc(S(=O)(=O)c2ccc(NC(C)=O)cc2)cc1 [acedapsone],-3.01% (inactive)
4,CC(C(=O)O)c1ccc2c(c1)CC(=O)c1ccccc1S2 (stereo not given) [zaltoprofen],2.8% (inactive)
5,CC(C)CN(C[C@@H](O)[C@H](Cc1ccccc1)NC(=O)O[C@H]1CCOC1)S(=O)(=O)c1ccc(N)cc1 [amprenavir],1.43% (inactive)
6,CCc1cc2c(s1)-n1c(C)nnc1CN=C2c1ccccc1Cl [etizolam],2.54% (inactive)
7,CN(C)CCN1C(=O)c2cccc3cc(NC(N)=O)cc(c23)C1=O [unbs-5162],4.76% (inactive)
8,COc1ccc(-c2cc(=O)c3c(OC)c(OC)c(OC)c(OC)c3o2)cc1OC [nobiletin],-2.18% (inactive)
9,CC(=O)c1ccc2c(c1)N(CCCN1CCC(CCO)CC1)c1ccccc1S2 [piperacetazine],4.04% (inactive)
10,Cc1nnc(C(=O)NC(C)(C)c2nc(C(=O)NCc3ccc(F)cc3)c(O)c(=O)n2C)o1 [raltegravir],-0.27% (inactive)
11,O[C@@H]1CO[C@H]2[C@@H]1OC[C@@H]2O [isosorbide],1.81% (inactive)
12,O=C1c2ccccc2CCC1CNCCc1ccc(O)cc1 (stereo not given),-1.18% (inactive)
13,COCC(=O)Nc1c(I)c(C(=O)NCC(O)CO)c(I)c(C(=O)N(C)CC(O)CO)c1I (stereo not given) [iopromide],-1.91% (inactive)
14,Clc1ccccc1CNC[C@H]1CC[C@H](CNCc2ccccc2Cl)CC1,-2.28% (inactive)
15,CC[n+]1c(-c2ccccc2)c2cc(N)ccc2c2ccc(N)cc21 [homidium],6.71% (inactive)
16,Cc1ccc(O)c(N=Nc2ccccc2)n1,-4.41% (inactive)
17,CCCCn1c(-c2ccccc2)nc(-c2ccccc2)c1CN(Cc1ccc2c(c1)OCO2)Cc1ccc2c(c1)OCO2,1.63% (inactive)
18,COc1cc2cc(c1Cl)N(C)C(=O)C[C@H](OC(=O)C(C)C)[C@]1(C)O[C@@H]1[C@H](C)[C@@H]1C[C@@](O)(NC(=O)O1)[C@H](OC)/C=C/C=C(\C)C2 [ansamitocin-p-3],-1.3% (inactive)
19,Cc1ccc(-c2cn3c4c(sc3n2)CCCC4)cc1 [pifithrin-cyclic],-2.91% (inactive)
20,C#Cc1cccc(Nc2ncnc3cc(OCCOC)c(OCCO)cc23)c1,-0.66% (inactive)

row,SMILES,inhibition of SARS-CoV-2 cytopathic effect
1,CN1C[C@H](C(=O)N[C@]2(C)O[C@@]3(O)[C@@H]4CCCN4C(=O)[C@H](Cc4ccccc4)N3C2=O)C[C@@H]2c3cccc4[nH]cc(c34)C[C@H]21 [dihydroergotamine],0.5% (inactive)
2,CNC(=O)[C@H]1O[C@@H](n2cnc3c(NCc4cccc(I)c4)nc(Cl)nc32)[C@H](O)[C@@H]1O,3.03% (inactive)
3,CCCCC(CC)CCC(CC(C)C)OS(=O)(=O)O (stereo not given) [sodium-tetradecyl-sulfate],3.18% (inactive)
4,CCc1nn(CCCN2CCN(c3cccc(Cl)c3)CC2)c(=O)n1CCOc1ccccc1 [nefazodone],0.31% (inactive)
5,CCCS(=O)(=O)Nc1ccc(F)c(C(=O)c2c[nH]c3ncc(-c4ccc(Cl)cc4)cc23)c1F [vemurafenib],1.81% (inactive)
6,N[C@H](C(=O)O)c1cc(O)no1 [ibotenic-acid],1.34% (inactive)
7,O=[N+]([O-])/N=C1\NCCN1Cc1ccc(Cl)nc1 [imidacloprid],5.02% (inactive)
8,Cc1nc(Nc2ncc(C(=O)Nc3c(C)cccc3Cl)s2)cc(N2CCN(CCO)CC2)n1 [dasatinib],-1.86% (inactive)
9,CCOP(=S)(OCC)Oc1ccc2c(C)c(Cl)c(=O)oc2c1 [coumophos],0.82% (inactive)
10,O=C1NC(=O)C(c2cnc3ccccn23)=C1c1cn2c3c(cc(F)cc13)CN(C(=O)N1CCCCC1)CC2,7.15% (inactive)
11,CCOC(=O)C(=O)Nc1cccc(OC)c1C(N)=O,7.85% (inactive)
12,Cc1cc(OI)c(C(C)C)cc1-c1cc(C(C)C)c(OI)cc1C [thymol-iodide],-0.04% (inactive)
13,Nc1n[nH]c2nc3ccccc3nc12 [CDK1-5-inhibitor],0.41% (inactive)
14,CC(C)(C)c1cc(NC(=O)Nc2ccc(-c3cn4c(n3)sc3cc(OCCN5CCOCC5)ccc34)cc2)no1 [quizartinib],-0.28% (inactive)
15,COc1cc(NS(=O)(=O)c2ccc(N)cc2)nc(OC)n1 [sulphadimethoxine],-2.06% (inactive)
16,NC(=O)c1ncn([C@@H]2O[C@H](CO)[C@@H](O)[C@H]2O)n1 [ribavirin],-3.9% (inactive)
17,Cc1nc(Nc2ccc(F)cc2)nc(N2CCc3ccccc3C2C)c1C (stereo not given) [revaprazan],1.64% (inactive)
18,CN1CCCC(n2nc(Cc3ccc(Cl)cc3)c3ccccc3c2=O)CC1 (stereo not given) [azelastine],-0.03% (inactive)
19,O=C1N=C2SCCN2C(=O)C1Cc1ccc(Cl)cc1 (stereo not given) [nuclomedone],-3.69% (inactive)
20,CO[C@@]12[C@H](COC(N)=O)C3=C(C(=O)C(C)=C(N)C3=O)N1C[C@@H]1N[C@@H]12 [mitomycin-C],-2.65% (inactive)
